Pf Dd2 growth = Plasmodium falciparum Dd2 growth inhibition | Potency, µM (top dose mostly 28.9 µM), inactives show at the top dose activity, negative = inhibition, usual class: inhibitors | AID 1347417 | hit rate 4.3% among 120,000 | P. falciparum Dd2 growth, SYBR Green, 72 h; active = well fitted inhibition curve with a large enough effect;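 also: plate controls were DMSO vehicle for no effect and reference drug for full effect; nearly all actives have a fitted effect of over 65% in size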
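Infected erythrocytes (Dd2, 0.3% parasitemia, 2.5% hematocrit final) are added to compound in RPMI-1640/Albumax II medium, grown 72 h at 37C in low oxygen, then lysed with saponin/Triton-X containing SYBR Green and read by fluorescence.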
The depositor's hits bear a star; i = inactive; [ ] = another dose, or the depositor's remark. This is one part of a sample in which hits are shown more often than they occur. Potency is read from the fitted curve at half-maximal effect.

SMILES	Pf Dd2 growth
CCc1cccc(-n2c(=O)c3cccnc3n2CC(=O)NCc2ccccc2)c1	1µM*
COc1ccc(-c2ccnc(N[C@H]3CO[C@H]4[C@@H]3OC[C@@H]4NC(=O)NCc3ccccc3)n2)cc1	5.01µM*
CC(C)CCN1CCC(N2CCN(S(=O)(=O)c3ccc(F)cc3)CC2)C1=O (centres undefined)	-16.2%
CCOc1cc(=O)n2c(c1C(=O)Nc1ccc(OC)cc1OC)CCCC2	-1.2%
COCCNC(=O)c1ccc2c(c1)C1(CCN(C)C1)CN2Cc1csc(C)n1 (centres undefined)	i
Cc1nn(-c2ccc(C(C)C)cc2)c(C)c1[C@@H]1C=C[C@@H](NC(=O)COCC(=O)O)C1	i
COc1ccc(CNC(=O)C(=O)NCC(c2ccc3c(c2)OCO3)N2CCOCC2)cc1 (centres undefined)	-4.8%
CC(=O)N1CC2(CCCN2Cc2ccccn2)Cc2ccccc21 (centres undefined)	-15.9%
O=C(CN1CCCc2nc(C3CC3)ncc2C1=O)NCc1cccs1	-18.7%
CN1CCC(N[C@H]2CC(C)(C)[C@@H]3C[C@@](C)(O)CC[C@]23CCC(=O)N2CCOCC2)CC1	11.2%
O=C(NC1CCCC1)C1c2ccccc2CC(=O)N1Cc1ccccc1 (centres undefined)	-6.4%
Cc1noc(-c2cn(C3CCN(C(=O)c4cc(Cl)ccc4F)CC3)nn2)n1	i
O=C1Cc2cc(S(=O)(=O)Nc3cccc(C(F)(F)F)c3)cc3c2N1CCC3	i
O=C(Nc1cccc(Cl)c1)N1CC2CCCN2c2ccccc21 (centres undefined)	8.91µM*
O=C(Cc1ccncc1)N1CCC(N2C(=O)C3(CCCCC3)C2c2ccccc2)CC1 (centres undefined)	i
CN1CCOc2c(C(=O)NCCC(N)=O)cc(-c3ccccc3F)cc21	-8.3%[44.1 µM]
COc1cc(C2c3c(-c4cc(C)ccc4O)n[nH]c3C(=O)N2Cc2ccco2)cc(OC)c1OC (centres undefined)	i
Cc1cc(C)cc(NC(=O)c2sc3nc(-c4ccccc4)cn3c2C)c1	6.6%
CC(C)N1CCC[C@H]1c1nc(-c2ccc(N3CCN(C)CC3)nc2)no1	10µM*
CCOc1ccccc1C(=O)N1CCN(Cc2ccc(=O)n(C)c2)CC1	-20.2%
O=C(Nc1ccccc1)N1C[C@@H]2C[C@H](C1)c1c(-c3cccs3)ccc(=O)n1C2	-7.8%[44.1 µM]
Cn1ccnc1CN1C[C@@H](C(=O)O)C[C@@H](C(=O)NCc2ccncc2)C1	-3.8%
Cc1noc(C)c1CC(=O)NC1CCc2nn(C)c(=O)n2CC1 (centres undefined)	58.4%
COc1ccc(NC2CCCN(C(=O)c3ccccc3C(F)(F)F)C2)cc1OC (centres undefined)	i
O=C(N[C@H]1CCOC[C@H]1C1CCOCC1)c1ccc2c(c1)ncn2CCO	-20.7%
SMILES	Pf Dd2 growth
N#Cc1cccc(NC(=S)N[C@H]2CO[C@H]3[C@@H]2OC[C@@H]3n2nnnc2Oc2ccccc2)c1	i
COCCOc1ccc(C(=O)N[C@@H]2CN(C(=O)Nc3cccc(OC)c3)CCC[C@H]2O)cc1	-17.6%
CC(C)COc1cc(=O)n2c(c1C(=O)NC1CCN(C)CC1)CCCCC2	27.9%
Cc1ccccc1OCc1nc(C2CN(C(=O)Cc3ccsc3)C2)no1	i
CC(C)=CCn1c(-c2cc(C)oc2C)cn2cc(C(=O)N(C)CC(C)C)nc2c1=O	11.2µM*
Cc1noc(C)c1S(=O)(=O)N1CCC2(C1)C(=O)N(C)c1ccccc12 (centres undefined)	-12.5%
COc1cccc(N2C(=O)NC(=NC3CCCCC3)C23CCCN(Cc2ccc(N(C)C)cc2)C3)c1 (centres undefined)	11.2µM*
COc1ccc2c(c1)C1(CCN(C(=O)Nc3ccc(OC)c(OC)c3)C1)C(=O)N2 (centres undefined)	27.8%
Cc1ccccc1C(=O)NCC(c1ccc(N(C)C)cc1)N1CCCC1 (centres undefined)	-19.5%
COc1ccc(-c2onc(C)c2C(=O)N(C)Cc2cc(OC)c(OC)c(OC)c2)cc1	10µM*
CC[C@H]1CN(C(=O)NC(C)C)CC[C@H]1CC(=O)NC1CC1	-6.1%[44.1 µM]
COc1ccccc1CNC(=O)c1ccc2c(c1)N(C)C1CCCN1C2=O (centres undefined)	i
CCOC(=O)CCNC(=O)N1CCC(OC2CCN(Cc3ccccc3)CC2)CC1	37.5%
CC1=C[C@@H](CNC(=O)CCC(=O)O)[C@H](C(C)C)C[C@H]1Cc1nc2ccc(C)cc2[nH]1	3.5%[44.1 µM]
Cc1ccc(-c2cc3c(=O)n(CCNC(=O)c4cccc(Cl)c4)ccn3n2)cc1C	-3.0%
CC(C)NC(=O)c1ccc2c(c1)C1(CCN(CC3CC3)C1)CN2Cc1ccccc1 (centres undefined)	i
COC(=O)c1sccc1S(=O)(=O)N(CC(=O)Nc1ccc(C)cc1)c1ccccc1	-17.4%
O=C(c1cccc(F)c1)N1CCC(n2cnnc2-c2ccccc2)CC1	14.0%
Cc1cccn2c(=O)c(C(=O)NCCc3ccc(Cl)cc3)cnc12	i
CCOC(=O)c1c(NC(=O)c2cc(Cl)ccc2Cl)sc2c1CCCC2	i
Cn1cc(C(=O)N2CCCC(Cc3noc(-c4ccncc4)n3)C2)cn1 (centres undefined)	10.8%
Cn1cnc(S(=O)(=O)N2CCC(N3C(=O)C4(CCCC4)C3c3ccccc3)CC2)c1 (centres undefined)	-11.1%
O=C(CN1CCCCCCC1)N1CCCC2(CCNC2)C1 (centres undefined)	7.4%
Cc1oc(C(O)c2ccccc2)nc1C(=O)Nc1ccc2c(c1)CNC2=O (centres undefined)	-23.1%[44.1 µM]
COc1cc(CN2CCCC(c3[nH]ccc3C(N)=O)C2)ccc1F (centres undefined)	-29.2%
SMILES	Pf Dd2 growth
CN1CCC(N2CCC(N3C(=O)C4(CCCCC4)C3c3ccncc3)CC2)CC1 (centres undefined)	-0.8%
CCn1cc(S(=O)(=O)NCCc2noc(-c3ccncc3)n2)cn1	38.0%
O=C(c1cc(F)ccc1F)N1CCCC(Cc2nc(C3CCOCC3)no2)C1 (centres undefined)	9.7%
Cc1ccccc1-n1c(/C=C/c2ccccc2F)nc2ccccc2c1=O	10µM*
COC(=O)[C@H](NC(=O)[C@@H]1C[C@H](NC(=O)Nc2cccc(SC)c2)CN1C(=O)C=C(C)C)C(C)C	4.6%
COc1ccc(C(=O)N2CCCC3(CC(c4ccccn4)=NO3)C2)cc1 (centres undefined)	8.5%
O=C(NCCN1CCCCC1)c1ccc(-c2ccc(N3CCCCC3)nc2)cc1	-16.7%
COc1ccc(-n2c(/C=C\c3ccccc3F)nc3ccccc3c2=O)cc1OC	i
Cc1cnc(C(=O)N2CCCCCCN(C)C(=O)[C@@H]3CCC[C@@H]32)cn1	-7.0%
CC(C)N(Cc1ccccc1)C(=O)c1cc2ccc3cccnc3c2[nH]1	12.6µM*
COc1cccc2cc(-c3nc(-c4ccc(C)cc4)c(C)s3)c(=O)oc12	74.6%
COc1ccc(OC)c(CCNC(=O)c2csc3c2CCCCC3)c1	4.8%
Cc1noc2c(-c3cccnc3NCCCn3ccnc3)cc(-c3ccccc3)nc12	10µM*
CCN(CC)C(=O)C[C@@H]1c2nc(NC(=O)C3CCC3)sc2C[C@@H]2[C@](C)(CO)[C@H](O)CC[C@]21C	7.08µM*
NCCc1ccc(CN2C[C@@H]3CC[C@H](C2)N(Cc2ccccc2)C3)cc1	11.2µM*
COc1ccc(C2(C(=O)NCC3Cn4cccc4C(=O)N3C)CC2)cc1 (centres undefined)	20.4%
CCOc1cccc2c1Oc1nc(-c3ccccc3)nc(SCC(=O)Nc3ccc(F)cc3)c1C2	7.94µM*
CNC(=O)[C@@H]1CN(C(=O)Cc2cccc(Cl)c2)C[C@H]1CO	-4.1%
O=C(c1ccccc1F)N1CCc2nc(C3CC3)nc(-c3ccc(Cl)cc3)c2C1	-29.1%
COc1ccc(CN2CCCc3nc(C)nc(-c4ccc(O)cc4)c3C2)cc1	-40.8%
CCN(CC)C(=O)CCc1c(C)nn(-c2ccc(F)cc2)c1Oc1ccccc1F	i
COc1ccc(C(=O)c2c(N)c(-c3nc(-c4ccc5c(c4)OCO5)cs3)c3ccccn23)cc1	15.9%
COc1ccccc1Nc1ncc2c(n1)CN(C(=O)c1ccnn1C)CCN2	3.4%[44.1 µM]
Cn1nc2n(c1=O)CCC(NC(=O)c1cncc(Br)c1)CC2 (centres undefined)	i
O=C(Cc1c[nH]c2ccccc12)N[C@@H]1[C@@H]2CCO[C@@H]2[C@@H]1C1CCCC1	-18.5%
CCc1ccc(NC(=O)C2CCCN(S(=O)(=O)c3ccc(F)cc3)C2)cc1 (centres undefined)	3.6%
COc1ccc(C2C=C(c3ccccc3)Nc3nc(NC(C)=O)nn32)cc1 (centres undefined)	-29.9%
CCn1cc2nc(SCc3cccc(C)c3)n(CCc3ccccc3)c(=O)c2n1	i

Source: PubChem BioAssay
